Results from PubChem BioAssay (NCI).
About 83,000 compounds went through this panel and 20% of them were active in at least one assay; those are over-represented in the sample as a whole.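 How to read the values: 0–100, growth inhibition (40 = 60% inhibited); 0, no net growth; -100 to 0, cell death (-40 = 40% of starting cells died; -100 = all dead).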 Values without a mark were called inactive. Calls of active or inactive are those of the source. The calls were made as follows: active = growth percent below 10; inactive = the rest.

Test system: MDA-MB-468 breast
Assay: NCI-60 one-dose screen, 48 h (100 = growth as untreated, 0 = no growth, -100 = all killed)
Conditions: 10 µM unless noted

Q: With COc1ccc(C(=O)c2sc3nc4c(cc3c2N)N2CCC4CC2)cc1OC as the molecule, how does the growth read?
A: 72.2%

Q: How did the growth turn out when C=CCOC(=O)C(Br)CC (centres undefined) was run?
A: 98%

Q: Which growth does the source give for CC(C)(O)/C=C/C(=O)[C@](C)(O)[C@H]1[C@H](O)C[C@@]2(C)[C@H]3CC=C4[C@@H](C[C@H](O)C(=O)C4(C)C)[C@]3(C)C(=O)C[C@]12C here?
A: -23.4% (active)

Q: With COc1cc(C2C3=C(CCCC3=O)N(CCO)c3cc4c(cc32)CCC4)cc(OC)c1OC (centres undefined) as the molecule, how does the growth read?
A: 93.8%

Q: How did the growth turn out when O=S(=O)(c1ccc(O)cc1)c1ccccc1O was run?
A: 108%

Q: Which growth does the source give for NC(=O)c1cc([N+](=O)[O-])c(Cl)c([N+](=O)[O-])c1Cl here?
A: -84.9% (active)

Q: Which growth does the source give for CCOC(=O)Nc1cc(Cl)c([N+](=O)[O-])c(NC(=O)OCC)n1 here?
A: 87.2%

Q: For Clc1ccc(SSC(Cl)(Cl)Cl)cc1, which growth is on record?
A: 104%

Q: With O=[As](O)(O)c1ccccc1[As](=O)(O)O as the molecule, how does the growth read?
A: 99.7%

Q: For Cc1cc(C)cc(Nc2nc3c(s2)CC[C@@]2(C)C3=CC[C@@H]3[C@@H]2CC[C@]2(C)C(=O)CC[C@@H]32)c1, which growth is on record?
A: 57.9%

Q: With O=C(Nc1ccc(Br)cc1)c1cc(Br)cc(Br)c1O as the molecule, how does the growth read?
A: -23.3% (active)

Q: Which growth does the source give for O=C([O][Hg][c]1ccccc1)c1ccccc1 here?
A: -67.2% (active)

Q: ClCc1ccc(Cl)c(Cl)c1 was tested. Which growth did it give?
A: 90.7%

Q: How did the growth turn out when COc1cc2c(cc1OC)CN(C)C(C)C2 (centres undefined) was run?
A: 97.9%

Q: Which growth does the source give for CN(C)C(=O)Oc1ccccc1-c1ccccc1 here?
A: 99.7%

Q: With OCc1ccc2c(c1)OCO2 as the molecule, how does the growth read?
A: 97.6%

Q: For O=C1NC(=O)C(O)(C2(O)C(=O)NC(=O)NC2=O)C(=O)N1, which growth is on record?
A: 99.8%

Q: How did the growth turn out when N#CC1C(C#N)C2CCC1C1C2N1c1ccccc1 (centres undefined) was run?
A: 102%

Q: With COP(=S)(OC)Oc1ccc(SC)c(C)c1 as the molecule, how does the growth read?
A: 108%

Q: How did the growth turn out when NC(=O)CNc1ccc([As]=[As]c2ccc(NCC(N)=O)cc2)cc1 (centres undefined) was run?
A: -6.99% (active)

Q: CC(/C=N/N=C(N)N)=N\N=C(N)N was tested. Which growth did it give?
A: 88.7%

Q: With NC(=O)c1cc([N+](=O)[O-])c(Cl)c([N+](=O)[O-])c1 as the molecule, how does the growth read?
A: 19.8%

Q: For CNC(=O)Oc1ccccc1, which growth is on record?
A: 101%

Q: How did the growth turn out when Clc1ccc(CSC(Cn2ccnc2)c2ccc(Cl)cc2Cl)cc1 (centres undefined) was run?
A: -2.39% (active)

Q: How did the growth turn out when CC(=O)Nc1nc2c(s1)CC[C@@]1(C)C2=CC[C@H]2[C@@H]3CC[C@H](O)[C@@]3(C)CC[C@@H]21 was run?
A: 58.2%

Q: For CC(=O)Cc1ccc2c(c1)OCO2, which growth is on record?
A: 103%

Q: With CC(=O)O[C@H]1CC[C@H]2[C@@H]3CC[C@H]4CC=C(C)C[C@]4(C)[C@H]3CC[C@]12C as the molecule, how does the growth read?
A: 105%

Q: For CCCN1C(=O)NC(=O)C(CC)(N2C(=O)c3c(F)c(F)c(F)c(F)c3C2=O)C1=O (centres undefined), which growth is on record?
A: -50.8% (active)

Q: For C=CCc1cc2c(cc1OCC)OCO2, which growth is on record?
A: 101%
